Measured values reported in PubChem BioAssay.
Results with a measured potency or affinity are listed apart. The source made the active and inactive calls. No rule for the calls is given here.

The compounds below were run against Melanocortin receptor 4 (Homo sapiens) (UniProt P32245) (assay: MC4R antagonists, dose response, counter-screen for LGR2 antagonist project, cell-based, plate reader, cherry pick (AID 743444)). Settings: MC4R-expressing cells, antagonist mode; series mostly up to 35 µM.

| SMILES | outcome |
| --- | --- |
| Cc1ccc(-n2cc(CN(C)Cc3nccn3C)c(-c3cccc(C)c3)n2)cc1 | inactive |
| Cn1nnnc1SCC(=O)N1CCN(C(=O)c2ccco2)CC1 | inactive |
| COc1ccc(-c2cc(-c3nnc(COC(=O)C4CC4)o3)c3ccccc3n2)cc1OC | inactive |
| C[C@H]1CCCCO[C@@H](CN(C)C(=O)Nc2ccc3c(c2)OCO3)[C@@H](C)CN([C@@H](C)CO)C(=O)c2cc(NC(=O)NC3CCCCC3)ccc2O1 | inactive |
